The list is a sample of the results.
aSyn 5UTR act – Activators working through SNCA 5'UTR binding (MLPCN); alpha-synuclein 5'UTR reporter, activators screen; activity score, % (tested at 7.5 µM), hits read low; 7.1% of 300,000 active; in the data active = activity score below about -60%
* = called active by the depositor.

SMILES	aSyn 5UTR act
Cn1c(NCc2ccc(Cl)cc2)nc2ccccc21	-100*
CCc1nnc(NC(=O)C23CC4CC(CC(C4)C2)C3)s1	-253*
C=CCn1c(=O)c2ccccc2n2c(SCc3nc4ccccc4s3)nnc12	-97*
Clc1ccccc1OCCCOc1cccc2cccnc12	-118*
Cc1ccccc1-c1nc2cc(NC(=O)C3CC3)ccc2o1	-150*
Cc1cc(SCC(=O)c2cccs2)nc2ccccc12	-81*
Cc1noc(C(=O)Nc2ccc3c(c2)OCO3)c1Cl	-205*
Cc1c(C)n(CCO)c2ncnc(Nc3ccc(F)cc3)c12	-64*
Fc1ccc(NC(=S)Nc2cccc3ccccc23)cc1	-84*
O=C(Cc1nc2ccccc2[nH]1)c1ccc(Br)cc1	-190*
Cc1nc2ccccc2c(=O)n1/N=C/c1ccccc1F	-101*
CCOc1ccccc1CNC(=O)C1CCN(c2nnc(C)c3c(C)n(-c4ccc(C)cc4)nc23)CC1	78
O=C(NNC(=O)c1ccc(F)cc1F)c1ccc2c(c1)OCO2	-90*
COc1cccc(/C=C/C(=O)c2c(O)cc(C)oc2=O)c1O	-111*
Cn1c(NCc2ccccc2O)nc2ccccc21	-272*
Fc1ccccc1-n1cc(-c2ccccc2)[nH]c1=S	-100*
Cc1ccc([N+](=O)[O-])cc1N/C=C1\CCc2ccccc2C1=O	-163*
CNc1nc(-c2ccc(Cl)cc2)cs1	-204*
O=c1[nH]c2ccccc2nc1/C=C/c1ccccc1	-165*
CCn1nnnc1SCC(=O)Nc1ccc2c(c1)OCCO2	-118*
Cc1ccc2c3c([nH]c2c1C)-c1nonc1CC3	-107*
COC(=O)c1ccc2nc(-c3cccc(N)c3)cn2c1	61
O=C(Nc1ccccc1)Nc1c(F)cccc1F	-66*
CCc1ccc2c(c1)C1(NN=C(c3cccc4ccccc34)S1)C(=O)N2 (stereo not drawn)	76
Cc1ccc(Nc2nc(-c3c(C)nc4ncccn34)cs2)cc1	84
SMILES	aSyn 5UTR act
COc1ccc(COc2ccc3ccc(=O)oc3c2)cc1	-232*
Cc1cc(C(=O)CNCc2ccco2)c(C)n1-c1ccc(F)cc1	-106*
CCOc1ccc2c(c1)C(C)=CC(C)(C)N2S(=O)(=O)c1ccc(C)cc1	103
Cn1cccc1/C=N/NC(=O)c1ccccn1	-71*
CCOc1ccc(/C=N/NC(=O)c2ccoc2C)cc1OC	-110*
COc1cccc(OC)c1C(=O)Nc1ccc2c(c1)Cc1ccccc1-2	-105*
O=C1C=C(c2ccc3[nH]ccc3c2)CCC1	-151*
COC(=O)c1ccc(COc2ccc(/C=N/Nc3cccc(C(=O)O)c3)cc2)cc1	-84*
O=C(Nc1ccc2oc(-c3cccnc3)nc2c1)c1ccc([N+](=O)[O-])o1	-97*
CCN(CC)c1ccc(NC(=O)C2CC3CCC2C3)cc1 (stereo not drawn)	-68*
CC(=O)NC(c1ccc(Cl)cc1Cl)c1ccc2cccnc2c1O (stereo not drawn)	86
O=C(Nc1ccc2c(c1)OCO2)c1c(F)cccc1F	-125*
O=C(O)c1ccc(N/N=C/C=C/c2ccccc2)cc1	-125*
Cc1cc2ncc(-c3ccc(Cl)cc3)cn2n1	-84*
Cc1cnc(NC(=O)c2ccco2)s1	-94*
CC1Oc2ccccc2C=C1/C=N/Nc1ccc(C(=O)O)cc1 (stereo not drawn)	-95*
Nc1nonc1-n1nnc(C(=O)N/N=C/c2ccc(OCc3ccc(F)cc3)cc2)c1COc1ccccc1	-122*
CCCc1n[nH]c2c1/C(=N/O)CC(c1ccccc1)C2 (stereo not drawn)	69
CCc1ccc(-c2cc(C(=O)N3N=C(C(F)F)CC3(O)C(F)F)c3ccccc3n2)cc1 (stereo not drawn)	-68*
CCSc1nnc(NC(=O)c2ccc3c(c2)OCO3)s1	-94*
COc1ccc2c(Cl)c(C(=O)NC3CCS(=O)(=O)C3)sc2c1 (stereo not drawn)	-80*
c1ccc(Nc2nc(NCc3ccco3)c3ccccc3n2)cc1	-67*
CS(=O)(=O)c1ccc2nc(NC(=O)c3cccc([N+](=O)[O-])c3)sc2c1	-136*
Cc1ccc(O)c(NC(=S)NC(=O)c2ccccc2Cl)c1	-120*
Cn1c(=O)c(C(=O)NCc2ccccc2)c(O)c2ccccc21	-74*
SMILES	aSyn 5UTR act
Cc1c(C(=O)OCC(C)C)[nH]c2c1C(=O)CC(c1ccco1)C2 (stereo not drawn)	70
COc1ccc2nc(NC(=O)c3ccc(NS(=O)(=O)c4cccs4)cc3)sc2c1	-67*
O=C(CCSCc1ccccc1F)N1CCN(c2ccccn2)CC1	-78*
Cc1csc2ncc(C(=O)NCCc3ccccc3)c(=O)n12	-134*
COc1cc(/C=C2\COC/C(=C\c3ccc(O)c(OC)c3)C2=O)ccc1O	103
COc1ccc(-c2c(C)c3ccc(OCC(C)=O)cc3oc2=O)cc1	-142*
COc1ccccc1N1CCN(/N=C\c2ccccc2)CC1	-103*
COc1cccc(-c2cc(C(=O)N3CCCCC3C)no2)c1 (stereo not drawn)	-162*
CCOc1ccc(Nc2c3ccccc3nc3ccccc23)cc1	-94*
CCS(=O)(=O)N1Cc2ccccc2CC1C(=O)Nc1ncc(C)s1 (stereo not drawn)	-126*
O=C(Nc1cccnc1)C1CCN(S(=O)(=O)c2cccs2)CC1	-108*
COCn1c(COc2ccc3ccccc3c2)nc2ccccc21	-92*
Oc1ccc(C=Nc2ccccc2-c2nc3ccccc3[nH]2)cc1	-142*
Cc1ccc(OCC(=O)Nc2cccc(C)n2)c(C)c1	-137*
COc1ccc(-c2nnc(-c3cccnc3)o2)cc1	-111*
O=C(NCCOc1ccccc1)c1cncc(Br)c1	-92*
Cc1nn(-c2cccc([N+](=O)[O-])c2)c(N)c1-c1ccccc1	-83*
Nc1cc(-c2nc3ncccc3o2)ccc1Cl	-273*
C=CCn1c(SCC(=O)c2[nH]c(C)c(C(=O)OCC)c2C)nc2scc(-c3ccc(OC)c(OC)c3)c2c1=O	60
Nc1c(C(=O)N/N=C/c2ccccc2)cnn1-c1ccccc1	-108*
CCc1ccc(NC(=O)c2noc3c2CCCCC3)cc1	-182*
C(#Cc1ccc2c(c1)COc1c3ccccc3nn1-2)c1ccccc1	-208*
Cc1ccccc1NC1=C/C(=N\S(=O)(=O)c2cccs2)c2ccccc2C1=O	114
Cc1sc(NC(=O)c2ccccc2F)c(CN2CCCCC2C)c1C (stereo not drawn)	-296*
O=C(Nc1ccccn1)c1cccs1	-113*
SMILES	aSyn 5UTR act
Cc1ccc(-c2csc(NC(=O)CSc3nc4ccccc4o3)n2)cc1	-94*
COC(=O)c1ccc(CSc2nc(N)cc(N)n2)cc1	-66*
CCN(CC)C(=O)Oc1ccc2c(c1)O/C(=C\c1ccco1)C2=O	-116*
CC(C)COc1ccc(-c2nnc(-c3ccco3)o2)cc1	86
O=C(Nc1ccccc1F)c1cc(Cl)sc1Cl	-62*
O=C(N/N=C/c1cccc([N+](=O)[O-])c1)c1cccs1	-84*
O=C(CSc1nc2ccc(Cl)cc2[nH]1)c1ccc2c(c1)OCO2	-67*
Cc1csc(NC(=O)c2cccnc2Cl)n1	-76*
CC1CC(=O)c2cnc(Nc3ccccc3)nc2C1 (stereo not drawn)	-134*
Brc1ccc(-c2nnc(-c3cccnc3)o2)cc1	-144*
COc1cc(C(=O)Nc2ccc3ccccc3c2)cc(OC)c1OC	88
C/C(=C\C(=O)Nc1cc(C)on1)c1ccccc1	-110*
O=C(N/N=C/c1ccc[nH]1)c1ccc2c(c1)OCO2	-93*

Bioassay records: PubChem BioAssay, Broad Institute
